Assay outcomes from PubChem BioAssay.
In the library only some 12% were active in any assay of this set; here they are far more common.
Sfp inh: Sfp phosphopantetheinyl transferase inhibition. Q9F4F7. Biochemical Sfp PPTase activity, qHTS. Potency, µM, without a hit: largest response in the series, negative = inhibition, usual class: inhibitors. hit rate 3.5% among 310,000;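 also: the enzyme is Sfp with the accession as filed and its product quenches rhodamine fluorescence; 0% = enzyme reaction without inhibitor and -100% = no enzyme wells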
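Sfp 15 nM + cpd, 15 min RT; start w/ rhodamine-CoA 5 uM, BHQ-2-YbbR 12.5 uM (final); 50 mM Hepes pH 7.6, 10 mM MgCl2, 0.01% NP-40, 0.01% BSA; read 525/598 nm at 0 and 30 min.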
HP1b binding inh: blocks HP1-beta chromodomain binding to methylated histone tails | AlphaScreen HP1-beta / biotin-H3K9me3 peptide binding | AID 540317 | Potency, µM (series often up to 114 µM), for inactives: top-dose activity change, negative = inhibition, usual class: inhibitors | hit rate 0.56% among 390,000; also: nearly all actives have a fitted effect of over 70% in size
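AlphaScreen: HP1-beta (50 nM) preformed 30 min with biotin-H3(1-18)K9me3 peptide (50 nM) in PBS pH 7.4, 0.01% Tween-20. Compound added for 30 min at RT, then streptavidin donor/nickel chelate acceptor beads (10 ug/mL) for 30 min.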
L3MBTL1 inh: L3MBTL1 (human) inhibition; Potency, µM (titrated, usually from 57.1 µM), without a hit: at the highest dose activity, negative = inhibition, most hits filed as inhibitors; AlphaScreen L3MBTL1–H3K9me1 peptide binding; Q9Y468; hit rate 0.66% among 230,000; AID 485360; also: % is scaled to controls: 0 for no effect and ±100 for the full control effect; nearly all actives have a fitted effect of over 60% in size
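Displacement of a biotinylated histone H3(1-15) peptide monomethylated at Lys9 (75 nM) from L3MBTL1 (50 nM) was measured by AlphaScreen after a 30 min room-temperature compound incubation; cefsulodin titration served as intraplate control.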
JMJD2A Tudor inh: JMJD2A Tudor domain (human) inhibition; O75164; hit rate 4.4% among 390,000; Potency, µM (top dose mostly 114 µM), for the others: top-dose activity change, negative = inhibition, actives largely listed as inhibitors; AlphaScreen JMJD2A-Tudor / H3K4me3 peptide binding; also: % is scaled to controls: 0 for no effect and ±100 for the full control effect; nearly all actives have a fitted effect of over 50% in size
G9a inh: inhibitors of human histone lysine methyltransferase G9a; G9a H3K9 monomethylation, AlphaScreen, 2 h; hit rate 8.8% among 350,000; Potency, µM (highest dose often 102 µM), inactives show at the top dose activity, negative = inhibition, usual class: inhibitors; also: % is scaled to controls: 0 for no effect and ±100 for the full control effect; nearly all actives have a fitted effect of over 75% in size
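G9a (20 nM) preincubated 15 min RT with compounds, then 500 nM biotinylated H3K9 peptide and 20 uM SAM added; 2 h RT reaction. Monomethyl-H3K9 product detected by AlphaScreen with anti-H3K9me1 antibody, streptavidin donor and anti-rabbit IgG acceptor beads.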
BAZ2B block: BAZ2B (human) inhibition; Potency, µM (top dose mostly 114 µM), inactives show at the top dose activity change, negative = inhibition, hits mostly inhibitors; AlphaScreen BAZ2B-H3K14Ac peptide displacement; Q9UIF8; hit rate 4.4% among 360,000; also: % is scaled to controls: 0 for no effect and ±100 for the full control effect; nearly all actives have a fitted effect of over 60% in size
Target sequence (Q9UIF8 whole entry, looked up): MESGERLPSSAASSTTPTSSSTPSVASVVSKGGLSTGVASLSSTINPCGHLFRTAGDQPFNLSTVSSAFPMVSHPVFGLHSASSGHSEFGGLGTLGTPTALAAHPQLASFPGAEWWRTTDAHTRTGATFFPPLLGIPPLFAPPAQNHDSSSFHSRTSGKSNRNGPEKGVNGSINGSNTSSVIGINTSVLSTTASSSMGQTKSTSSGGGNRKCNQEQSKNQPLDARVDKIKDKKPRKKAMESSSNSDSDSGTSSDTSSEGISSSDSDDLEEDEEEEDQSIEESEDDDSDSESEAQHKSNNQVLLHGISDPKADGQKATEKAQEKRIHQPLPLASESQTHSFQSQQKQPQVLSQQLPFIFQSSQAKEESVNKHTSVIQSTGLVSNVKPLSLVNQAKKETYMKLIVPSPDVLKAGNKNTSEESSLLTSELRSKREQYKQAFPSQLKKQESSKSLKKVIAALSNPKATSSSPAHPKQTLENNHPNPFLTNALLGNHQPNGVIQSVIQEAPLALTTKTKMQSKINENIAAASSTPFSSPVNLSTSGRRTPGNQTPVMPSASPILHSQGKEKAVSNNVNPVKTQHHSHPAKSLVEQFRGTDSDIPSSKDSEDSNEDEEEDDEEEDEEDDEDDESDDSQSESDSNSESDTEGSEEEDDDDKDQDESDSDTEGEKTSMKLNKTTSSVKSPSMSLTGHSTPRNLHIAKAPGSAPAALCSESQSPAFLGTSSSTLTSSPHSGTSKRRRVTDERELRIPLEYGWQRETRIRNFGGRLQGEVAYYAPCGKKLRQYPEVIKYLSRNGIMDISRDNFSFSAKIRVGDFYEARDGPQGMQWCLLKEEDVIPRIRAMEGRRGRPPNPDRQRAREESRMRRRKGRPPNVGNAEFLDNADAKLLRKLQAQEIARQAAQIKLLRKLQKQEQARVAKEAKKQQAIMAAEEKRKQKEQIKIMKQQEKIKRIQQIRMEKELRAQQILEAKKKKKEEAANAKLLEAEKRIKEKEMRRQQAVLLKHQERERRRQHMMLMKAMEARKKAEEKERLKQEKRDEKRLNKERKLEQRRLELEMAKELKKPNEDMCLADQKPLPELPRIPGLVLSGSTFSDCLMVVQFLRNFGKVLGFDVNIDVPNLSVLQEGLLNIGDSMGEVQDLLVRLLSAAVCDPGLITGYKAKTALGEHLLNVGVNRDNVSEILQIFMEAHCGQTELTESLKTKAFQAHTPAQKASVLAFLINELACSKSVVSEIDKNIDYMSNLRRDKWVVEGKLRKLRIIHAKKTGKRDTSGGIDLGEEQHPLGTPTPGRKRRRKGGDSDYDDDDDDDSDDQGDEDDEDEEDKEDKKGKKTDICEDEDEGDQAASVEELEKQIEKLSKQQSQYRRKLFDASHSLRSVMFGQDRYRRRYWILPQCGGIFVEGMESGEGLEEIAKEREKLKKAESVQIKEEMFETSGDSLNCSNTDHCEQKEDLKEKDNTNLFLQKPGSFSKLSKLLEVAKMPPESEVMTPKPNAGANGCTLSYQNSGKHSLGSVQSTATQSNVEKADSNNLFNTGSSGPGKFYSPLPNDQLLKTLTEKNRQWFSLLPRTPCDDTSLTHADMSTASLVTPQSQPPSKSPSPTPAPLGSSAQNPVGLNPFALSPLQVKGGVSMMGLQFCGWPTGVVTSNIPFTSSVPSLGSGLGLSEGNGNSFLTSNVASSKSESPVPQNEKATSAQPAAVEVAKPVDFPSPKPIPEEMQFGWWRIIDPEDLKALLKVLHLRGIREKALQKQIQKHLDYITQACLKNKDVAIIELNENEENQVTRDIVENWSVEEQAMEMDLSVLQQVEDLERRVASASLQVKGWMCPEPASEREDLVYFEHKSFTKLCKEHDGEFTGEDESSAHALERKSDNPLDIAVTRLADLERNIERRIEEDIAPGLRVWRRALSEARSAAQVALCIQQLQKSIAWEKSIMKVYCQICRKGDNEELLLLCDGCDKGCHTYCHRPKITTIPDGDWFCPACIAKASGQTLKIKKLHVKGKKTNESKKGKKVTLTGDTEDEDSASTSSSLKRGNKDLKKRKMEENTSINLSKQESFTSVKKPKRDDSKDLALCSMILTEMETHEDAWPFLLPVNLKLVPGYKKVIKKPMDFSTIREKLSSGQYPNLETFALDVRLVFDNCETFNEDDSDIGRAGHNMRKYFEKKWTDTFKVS
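AlphaScreen displacement: compounds (up to 110uM) incubated 30 min at room temperature with a preformed 50 nM BAZ2B/50 nM biotinylated H3K14Ac peptide complex in PBS pH 7.4 with Tween-20. Donor and acceptor beads at 10 ug/mL final added, 20 min light-protected before reading.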
Active calls of the source: *; [ ] = remark or other dose. Calls follow the shape of the dose curve; as a rule, active = well fitted curve in the direction sought with a large enough effect; inconclusive = small, poorly fitted or top-dose-only effect, or another doubt; inactive = no such curve, though single readings can be large; an effect the other way counts as inactive or inconclusive. Potency is read from the fitted curve at half-maximal effect.

Results for O=c1[nH]n(-c2ccccn2)c(=O)c2ccccc12 ?
Sfp inh: -6%; HP1b binding inh: -21%; L3MBTL1 inh: -1%; JMJD2A Tudor inh: 79µM*; G9a inh: inconclusive

Results for CCc1ccccc1NC(=O)C1C2C=CC(O2)C1C(=O)O (stereo unspecified) ?
Sfp inh: -27%; HP1b binding inh: 77%; L3MBTL1 inh: -6%; JMJD2A Tudor inh: 5%; G9a inh: 35µM*; BAZ2B block: -5%

Results for COc1cc(CNc2ccc3[nH]c(=O)[nH]c3c2)cc(Br)c1OCC(=O)NC(C)(C)C ?
Sfp inh: -10%; HP1b binding inh: -36%; JMJD2A Tudor inh: 56µM*; G9a inh: -12%[12.7 µM]; BAZ2B block: 40µM*

How did COc1ccc(NC(=O)CN2CCN(c3nc(-c4cccc(OC)c4)cs3)CC2)cc1 do in these assays?
Sfp inh: 11%; HP1b binding inh: -20%; L3MBTL1 inh: -26%; JMJD2A Tudor inh: inconclusive; G9a inh: 10µM*; BAZ2B block: inconclusive

What do the screens show for `CN(c1nnc(NC(=O)Nc2ccccc2C(F)(F)F)s1)C1CCCCC1`?
HP1b binding inh: 8%; JMJD2A Tudor inh: -5%; G9a inh: -16%[59 µM]; BAZ2B block: -17%

What do the screens show for `Cc1ncc(CO)c2c1Oc1nc(-c3ccccc3)nc(SCC(=O)N3CCOCC3)c1C2`?
Sfp inh: 29%; HP1b binding inh: 19%; JMJD2A Tudor inh: -36%; G9a inh: 32µM*; BAZ2B block: -31%

What do the screens show for `Cc1cc(NC(=O)CN(C)S(=O)(=O)c2ccc3c(c2)CCC(=O)N3)ccc1Br`?
HP1b binding inh: 11%; JMJD2A Tudor inh: -12%; G9a inh: -47%[59 µM]; BAZ2B block: -3%

How did CCOC(=O)C1CCN(C(=O)Cn2ncc3c4ccccc4n(Cc4ccccc4)c3c2=O)CC1 do in these assays?
HP1b binding inh: 11%; JMJD2A Tudor inh: -12%; G9a inh: 5%[59 µM]; BAZ2B block: -19%

Results for O=C(O)c1cc2c(cn1)[nH]c1ccccc12 ?
Sfp inh: 2%; HP1b binding inh: 17%; JMJD2A Tudor inh: 7.1µM*; G9a inh: 23%; BAZ2B block: 4µM*

How did Cc1nc(-c2ccc(S(=O)(=O)N(C)Cc3ccccc3)cc2)co1 do in these assays?
HP1b binding inh: 17%[57 µM]; JMJD2A Tudor inh: -8%; G9a inh: -2%[59 µM]; BAZ2B block: -18%

What do the screens show for `O=S(=O)(Nc1cccc2cccnc12)C1CC1`?
HP1b binding inh: -14%; JMJD2A Tudor inh: 50µM*

Results for O=S1(=O)CCN(Cc2ccccn2)CC1 ?
Sfp inh: 17%; HP1b binding inh: 26%; JMJD2A Tudor inh: 8%; G9a inh: inconclusive; BAZ2B block: 1%

Results for CN(C)c1ccc(C(CNS(=O)(=O)c2ccc([N+](=O)[O-])cc2)N2CCOCC2)cc1 (stereo unspecified) ?
HP1b binding inh: -12%; L3MBTL1 inh: 0%; JMJD2A Tudor inh: inconclusive; G9a inh: -3%[0.501 µM]; BAZ2B block: inconclusive

What do the screens show for `CC(CNc1ccc(Cl)cc1)(CNc1ccc(Cl)cc1)[N+](=O)[O-]`?
HP1b binding inh: 11%; JMJD2A Tudor inh: -8%

How did Cc1ccc(NC(=O)CSc2nc3ccc(NC(=O)c4cccc(Cl)c4)cc3s2)c(C)c1 do in these assays?
HP1b binding inh: 4%; JMJD2A Tudor inh: -9%; G9a inh: -13%[59 µM]; BAZ2B block: -2%

Results for O=C1C(=O)N(C2CCS(=O)(=O)C2)C(c2cccc(O)c2)/C1=C(/O)c1ccc(Cl)cc1 (stereo unspecified) ?
Sfp inh: 11%; HP1b binding inh: -2%; JMJD2A Tudor inh: inconclusive; G9a inh: 32µM*; BAZ2B block: 79µM*

How did O=CN1CCCN(C(=O)CC2C(=O)NCCN2Cc2cccc(Oc3ccccc3)c2)CC1 (stereo unspecified) do in these assays?
Sfp inh: -10%; HP1b binding inh: 47%; JMJD2A Tudor inh: -17%; G9a inh: 45µM*; BAZ2B block: -36%

What do the screens show for `NC[C@@H]1O[C@@H](O[C@H]2[C@H](O)[C@@H](O[C@@H]3O[C@@H](CO)[C@H](O)[C@@H](N)[C@@H]3O)[C@H](N)C[C@@H]2N)[C@@H](O)[C@H](O)[C@H]1O`?
Sfp inh: 2%; G9a inh: 28%[59 µM]

How did CCC(=O)Nc1ccc(S(=O)(=O)Nc2nccs2)cc1 do in these assays?
Sfp inh: 9%; HP1b binding inh: 48%; L3MBTL1 inh: -10%; JMJD2A Tudor inh: -8%; BAZ2B block: inconclusive

Results for CCOC(=O)C1CCN(Cc2cccc(OCc3ccccc3)c2)CC1 ?
Sfp inh: -13%; HP1b binding inh: inconclusive; L3MBTL1 inh: -1%; JMJD2A Tudor inh: 8.9µM*; G9a inh: inconclusive; BAZ2B block: -12%

How did CCCCCSc1nnc2c(n1)OC(c1ccc(C)s1)N(C(C)=O)c1ccccc1-2 (stereo unspecified) do in these assays?
HP1b binding inh: -8%; JMJD2A Tudor inh: inconclusive; G9a inh: inconclusive; BAZ2B block: -38%

Results for Cc1ccc(C(=O)N2CCCCC2CCN2CCCCC2)cc1 (stereo unspecified) ?
HP1b binding inh: 6%; JMJD2A Tudor inh: -16%; G9a inh: -29%[59 µM]; BAZ2B block: -1%

What do the screens show for `Cc1ccc(/C=N\NC(=O)c2csnn2)cc1`?
Sfp inh: 10µM*; HP1b binding inh: -11%; L3MBTL1 inh: -6%; JMJD2A Tudor inh: -9%[11.4 µM]; BAZ2B block: 8%

Results for CN(C)c1ccc(C(=S)NCc2ccco2)cc1 ?
Sfp inh: 14µM*; HP1b binding inh: inconclusive; L3MBTL1 inh: inconclusive; JMJD2A Tudor inh: inconclusive; G9a inh: inconclusive; BAZ2B block: inconclusive
